Assay results reported in PubChem BioAssay.
Calls of active or inactive are those of the source.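 The calls were made as follows, unless noted: active = fluorescence slope after compound addition differing from the mean of all screened samples at 99.7% confidence, in either direction; inactive = the rest.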

Experiments:
[1] = inhibitors of TNFa-induced NFkB p65 translocation, primary screen, imaging, HUVEC, MLSMR starter and 10KST1 sets (AID 438;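 active = inhibition above 20% together with a positive visual image hit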;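 also: compound added about 3h40 before a 20 min TNFalpha stimulation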;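 as to inhibition: signal is the nuclear over cytoplasmic p65 intensity ratio per well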); conditions: HUVEC TNFa-induced p65 nuclear translocation; cell count: measured here: nuclei count (cytotoxicity indicator), at 2.08 µM unless noted; inhibition: at 2 µM, stronger effect = higher value unless noted
[2] = reduction of polyQ htt aggregates in cells – imaging, exon1htt(103Q)mCFP cells, high-content imaging, primary screen (AID 483;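 active = visual image review flags a hit and inhibition of aggregation exceeds 20%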;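 also: compound exposure lasted 3 days before fixation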;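 as to nuclei count: percent of the per-plate median nuclei count of sample wells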); conditions: exon1htt(103Q)mCFP cell line, aggregate imaging, at 2 µM; inhibition of aggregation: stronger effect = higher value; nuclei count: measured here: cell count, toxicity
[3] = endothelial E-selectin expression blockers – imaging, HUVEC, immunofluorescence, MLSMR starter and 10KST1 sets, primary screen (AID 487;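 active = visually confirmed hit in the image check and inhibition above 20%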;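 as to inhibition: signal is fraction of cell area covered by stained E-selectin grains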;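 as to nuclei count: 100% = median nuclei count of all wells on the same plate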); conditions: HUVEC TNFalpha-induced E-selectin immunofluorescence imaging, at 2 µM; inhibition: stronger effect = higher value; nuclei count: measured here: cell number, toxicity
[4] = target: Voltage-gated potassium channel subunit beta-2 (Rattus norvegicus) (UniProt P62483); experiment: inhibitors of rat Kvbeta2 reductase activity – biochemical, NADPH fluorescence, primary screen (AID 622;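 active = fluorescence slope higher than the sample average by over 3 SD, cut at about -0.22 in these data, passing the limit was not always enough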;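 also: slope of raw intensity against log time taken from 70 to 1610 s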); conditions: recombinant KvBeta, 4-cyanobenzaldehyde reduction, at 10 µM, stronger effect = higher value
[5] = target: Voltage-gated potassium channel subunit beta-2 (Rattus norvegicus) (UniProt P62483); experiment: enhancers of rat Kvbeta2 NADPH turnover – biochemical, NADPH fluorescence, primary screen (AID 623;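 active = NADPH fluorescence slope more negative than the mean of all samples by about 3 SD, 99.7% confidence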;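 also: fluorescence intensity change per second fitted from 20 to 320 s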); conditions: Recombinant KvBeta, NADPH fluorescence decrease slope, 10 min; at 10 µM; stronger effect = lower value
[6] = target: Alpha-2C adrenergic receptor (Homo sapiens) (UniProt P18825); experiment: compounds altering alpha2C-coupled GIRK flux – cell-based, HEK293 alpha2C/GIRK1/2, thallium flux, primary screen (AID 624); conditions: thallium flux BTC fluorescence, at 10 µM, actives lie on both sides;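 also: slope of fluorescence ratio to pre-addition baseline per second over 15 to 24 s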
[7] = blockers of RIG-like receptor reporter activation – cell-based, Sendai virus stimulus, luciferase, 10K MLSCN set, TLR/RLR signaling modifier project, primary screen (AID 602276;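 active = inhibition at or above 50% at 10 µM; inactive = inhibition below 50%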;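 also: firefly luciferase from ISG56 promoter only with Renilla not read in this screen; 0% = Sendai virus plus DMSO and 100% = medium plus DMSO without virus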); conditions: HEK293 RL24 IRF3 luciferase reporter, at 10 µM, stronger effect = higher value
[8] = TLR3 IRF3 reporter activation blockers – cell-based, poly I:C stimulus, luciferase, 10K MLSCN set, primary screen (AID 602277;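 active = inhibition of the reporter signal at or above 50%; inactive = inhibition below 50%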); conditions: HEK293-TLR3 RL24 IRF3 luciferase reporter, at 10 µM, stronger effect = higher value

Sequence of Alpha-2C adrenergic receptor (Homo sapiens) (P18825 whole entry, looked up): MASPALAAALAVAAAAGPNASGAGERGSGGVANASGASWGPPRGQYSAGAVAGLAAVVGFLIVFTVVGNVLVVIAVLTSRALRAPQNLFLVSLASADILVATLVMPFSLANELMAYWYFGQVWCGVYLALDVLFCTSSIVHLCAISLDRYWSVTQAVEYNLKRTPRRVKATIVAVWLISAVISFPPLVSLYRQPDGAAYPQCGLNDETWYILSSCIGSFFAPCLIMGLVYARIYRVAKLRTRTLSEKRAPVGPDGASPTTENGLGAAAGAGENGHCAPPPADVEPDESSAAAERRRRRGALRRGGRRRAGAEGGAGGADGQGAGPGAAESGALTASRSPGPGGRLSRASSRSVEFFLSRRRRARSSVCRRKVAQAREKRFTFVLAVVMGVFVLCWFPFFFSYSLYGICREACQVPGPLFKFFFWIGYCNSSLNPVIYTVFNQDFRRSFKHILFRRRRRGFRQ
Sequence of Voltage-gated potassium channel subunit beta-2 (Rattus norvegicus) (P62483 whole entry, looked up): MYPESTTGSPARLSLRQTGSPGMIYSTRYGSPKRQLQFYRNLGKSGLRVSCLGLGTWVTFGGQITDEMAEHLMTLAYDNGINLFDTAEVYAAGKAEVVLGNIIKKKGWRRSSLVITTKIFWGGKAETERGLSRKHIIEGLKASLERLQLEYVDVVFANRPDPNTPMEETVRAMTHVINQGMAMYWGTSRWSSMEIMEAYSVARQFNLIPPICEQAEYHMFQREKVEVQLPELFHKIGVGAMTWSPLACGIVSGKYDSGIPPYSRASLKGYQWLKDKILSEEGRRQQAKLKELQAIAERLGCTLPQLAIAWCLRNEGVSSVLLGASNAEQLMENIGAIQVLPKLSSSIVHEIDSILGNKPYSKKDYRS

| SMILES | cell count [1] | inhibition [1] | inhibition of aggregation [2] | nuclei count [2] [%] | inhibition [3] | nuclei count [3] [%] | fluorescence slope [4] | NADPH fluorescence slope [5] | slope [6] | inhibition [7] | inhibition [8] |
| --- | --- | --- | --- | --- | --- | --- | --- | --- | --- | --- | --- |
| CC(=O)C1C(=O)NC23CCCCC2C1c1ccccc1O3 (stereo not drawn) | 622 | 3.3% (inactive) | 2.2% (inactive) | 109 | 25.3% (inactive) | 99.5 | -0.357 (inactive) | 4e-05 (inactive) | 0.0063 (inactive) | 4.02% (inactive) | 14.8% (inactive) |
| CCCNC(=O)c1c(N)n(Cc2ccc3c(c2)OCO3)c2nc3ccccc3nc12 | 699 | -14.7% (inactive) | -5.3% (inactive) | 104 | -9.2% (inactive) | 107 | -0.559 (inactive) | -2.1e-05 (inactive) | 0.00324 (inactive) | 19.3% (inactive) | 24.3% (inactive) |
| CC(C)C(=O)c1cn(Cc2ccccc2C#N)c2ccccc12 | 504 | 3.5% (inactive) | 11.4% (inactive) | 72.7 | -24.8% (inactive) | 99.8 | -0.376 (inactive) | 3.6e-05 (inactive) | 0.00712 (inactive) | 17.4% (inactive) | 20.1% (inactive) |
| CCN1c2nc3ccccn3c(=O)c2CC2(C(=O)N(C)C(=O)N(C)C2=O)C1C (stereo not drawn) | 359 | 4.3% (inactive) | -17.6% (inactive) | 104 | -34% (inactive) | 114 | -0.482 (inactive) | 1.6e-06 (inactive) | 0.00491 (inactive) | 19% (inactive) | 19.6% (inactive) |
| CCCCn1c(O)c(C(CC)=Nc2cccc(C(=O)O)c2)c(=O)[nH]c1=O | 688 | -5.8% (inactive) | 9.5% (inactive) | 86.6 | -25.6% (inactive) | 105 | -0.382 (inactive) | 2.4e-05 (inactive) | 0.00652 (inactive) | 9.53% (inactive) | 9.91% (inactive) |
| COC(=O)C1C2c3ccccc3OC1(C)N=c1s/c(=C/c3cnn(C)c3C)c(=O)n12 (stereo not drawn) | 469 | 10.9% (inactive) | 0.9% (inactive) | 115 | -82.7% (inactive) | 112 | -0.332 (inactive) | -4.9e-05 (inactive) | 0.00428 (inactive) | 15.6% (inactive) | 23.4% (inactive) |
| COc1ccc(S(=O)(=O)NC(CC(=O)N2CCC3(CC2)OCCO3)c2ccco2)cc1 (stereo not drawn) | 633 | 6.7% (inactive) | 16.2% (inactive) | 86.8 | -121% (inactive) | 144 | -0.451 (inactive) | -0.000345 (inactive) | 0.00534 (inactive) | 17.9% (inactive) | 22.1% (inactive) |
| CCOCC(=O)NC1CCSC1=O (stereo not drawn) | 342 | -5% (inactive) | 17.7% (inactive) | 75.2 | 10.8% (inactive) | 95.3 | -0.48 (inactive) | -4.8e-05 (inactive) | 0.00601 (inactive) | 18.6% (inactive) | 23.1% (inactive) |
| Cc1cnn(C2CCN(C)CC2)c1N | 791 | -7.4% (inactive) | -22.3% (inactive) | 75.4 | 0.5% (inactive) | 110 | -0.495 (inactive) | 1.3e-05 (inactive) | 0.00651 (inactive) | -8.1% (inactive) | 14.8% (inactive) |
| COc1ccc(CCn2c(O)c(C=NCc3cccnc3)c(=O)[nH]c2=O)cc1OC | 716 | -1.7% (inactive) | -17.3% (inactive) | 111 | 72.3% (active) | 90.2 | -0.629 (inactive) | 1.1e-05 (inactive) | 0.00366 (inactive) | 19.4% (inactive) | 18.7% (inactive) |
| CC(C)(C)C(O)C(Oc1ccc(Cl)cc1)n1cncn1 (stereo not drawn) | 268 | 4.3% (inactive) | 5.1% (inactive) | 93 | -5.1% (inactive) | 131 | -0.592 (inactive) | -2.7e-05 (inactive) | 0.00646 (inactive) | 15.5% (inactive) | 32.5% (inactive) |
| CCCNS(=O)(=O)c1ccc(OCC(=O)N2CCN(Cc3ccccc3)CC2)cc1 | 296 | -7.1% (inactive) | -5% (inactive) | 115 | -3.1% (inactive) | 110 | -0.476 (inactive) | -7e-05 (inactive) | 0.00533 (inactive) | -3.33% (inactive) | -4.45% (inactive) |
| Cc1ccc(-c2nc(CS(=O)CC(=O)N3CCC4(CC3)OCCO4)c(C)o2)cc1 (stereo not drawn) | 704 | -30.6% (inactive) | -2.4% (inactive) | 99.4 | -4.2% (inactive) | 101 | -0.62 (inactive) | -2.5e-05 (inactive) | 0.00606 (inactive) | 16.5% (inactive) | 19.1% (inactive) |
| CC(=NCc1ccc2c(c1)OCO2)c1c(O)n(C)c(=O)n(C)c1=O | 629 | -10.8% (inactive) | 0.7% (inactive) | 94.1 | 5.3% (inactive) | 97.5 | -0.409 (inactive) | 1.3e-05 (inactive) | 0.00333 (inactive) | 20.7% (inactive) | 25.9% (inactive) |
| C(#CCN1CCOCC1)COCC#Cc1ccccc1 | 422 | 1.2% (inactive) | 12.8% (inactive) | 94.4 | -4.6% (inactive) | 112 | -0.622 (inactive) | -5e-05 (inactive) | 0.00639 (inactive) | 8.54% (inactive) | 30.6% (inactive) |
| CN1CCC(N(C)c2ncnc3ccc(Br)cc23)CC1 | 336 | 5% (inactive) | 4.3% (inactive) | 94.9 | 42.2% (inactive) | 79.5 | -0.606 (inactive) | -3.4e-05 (inactive) | 0.00666 (inactive) | 10.9% (inactive) | 23.5% (inactive) |
| Cc1ccc(C2SCC(=O)Nc3c2c(=O)[nH]n3C2CCOC(C)(C)C2)cc1 (stereo not drawn) | 378 | -0.6% (inactive) | -18.2% (inactive) | 128 | -20.4% (inactive) | 111 | -0.37 (inactive) | -3.9e-05 (inactive) | 0.00325 (inactive) | 18% (inactive) | 29.8% (inactive) |
| Cc1cccc(-n2c(O)c(C=NCCCN3CCOCC3)c(=O)[nH]c2=O)c1C | 710 | -3.5% (inactive) | 9.8% (inactive) | 96.5 | 26.7% (inactive) | 102 | -0.391 (inactive) | 2.3e-05 (inactive) | 0.00546 (inactive) | 0.794% (inactive) | 3.78% (inactive) |
| Cc1nc2ccccc2c(=O)n1-c1ccc(F)cc1 | 321 | -5% (inactive) | 7.1% (inactive) | 111 | -36.4% (inactive) | 111 | -0.456 (inactive) | 4.9e-06 (inactive) | 0.00327 (inactive) | 7.2% (inactive) | 36.9% (inactive) |
| COc1ccccc1N(CC(=O)NC1CCCCC1)C(=O)c1cnn(C(C)C)c1 | 526 | 2.5% (inactive) | 3.2% (inactive) | 102 | -128% (inactive) | 157 | -0.598 (inactive) | 9.1e-06 (inactive) | 0.00634 (inactive) | -9.99% (inactive) | -3.91% (inactive) |
| COC(=O)c1cncn1C(C)c1ccccc1 (stereo not drawn) | 671 | -3.4% (inactive) | -10.9% (inactive) | 97.9 | -88.8% (inactive) | 110 | -0.488 (inactive) | -2.9e-05 (inactive) | 0.0055 (inactive) | -53.9% (inactive) | 13.1% (inactive) |
| COc1ccc(CC2C(=O)NC(=O)NC2=O)c(OC)c1 | 757 | 1.7% (inactive) | -24.3% (inactive) | 105 | -3.4% (inactive) | 105 | -0.406 (inactive) | 5.3e-05 (inactive) | 0.00731 (inactive) | -6.04% (inactive) | -0.414% (inactive) |
| CCC(C(=O)N1CCC2(CC1)OCCO2)c1ccccc1 (stereo not drawn) | 391 | 8.2% (inactive) | 18.1% (inactive) | 111 | -81.6% (inactive) | 99.5 | -0.381 (inactive) | -2.6e-05 (inactive) | 0.00492 (inactive) | 14.2% (inactive) | 7.25% (inactive) |
| Cc1ccc(Cn2c(C)c3cnn(CC(=O)N4CCC5(CC4)OCCO5)c(=O)c3c2C)cc1 | 471 | -6.5% (inactive) | -6.5% (inactive) | 110 | -135% (inactive) | 110 | -0.332 (inactive) | -6.2e-05 (inactive) | 0.0048 (inactive) | 9.46% (inactive) | -2.44% (inactive) |
| Cc1cc(OCC(=O)O)c2c3c(c(=O)oc2c1)CCCC3 | 361 | 5.7% (inactive) | -15% (inactive) | 92.2 | -74% (inactive) | 87.1 | -0.117 (active) | -1.4e-05 (inactive) | 0.00624 (inactive) | -0.949% (inactive) | -5.67% (inactive) |
| CCN1c2nc3c(C)cccn3c(=O)c2CC2(C(=O)N(C)C(=O)N(C)C2=O)C1C (stereo not drawn) | 413 | 8.9% (inactive) | 8.3% (inactive) | 100 | 19.8% (inactive) | 111 | -0.477 (inactive) | -5.3e-05 (inactive) | 0.00711 (inactive) | 16.5% (inactive) | 17.7% (inactive) |
| CN1C(=O)N(C)C(=O)C2(Cc3ccccc3N3CCOCC32)C1=O (stereo not drawn) | 547 | -5.7% (inactive) | -30.5% (inactive) | 92.5 | -43.9% (inactive) | 148 | -0.363 (inactive) | 3.8e-05 (inactive) | 0.00653 (inactive) | 16.2% (inactive) | 24.6% (inactive) |
| COc1ccc(OC)c(N2C(=O)NC(=O)C(CCc3ccncc3)(CCc3ccncc3)C2=O)c1 | 397 | 1% (inactive) | -24.7% (inactive) | 107 | -73% (inactive) | 115 | -0.329 (inactive) | -2.9e-06 (inactive) | 0.00479 (inactive) | 10.1% (inactive) | 12% (inactive) |
